Sfp PPTase inh: blocks B. subtilis Sfp PPTase activity; Biochemical Sfp PPTase activity, qHTS; actives 3.5% (n = 310,000); Potency, µM, for inactives: largest response in the series, negative = inhibition, hits mostly inhibitors;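 note: the enzyme is Sfp with the accession as filed and its product quenches rhodamine fluorescence; 0% = enzyme reaction without inhibitor and -100% = no enzyme wells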
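Fluorescence-quenching assay: 15 nM Sfp-PPTase preincubated 15 min at room temperature with compound, then 5 uM rhodamine-CoA and 12.5 uM BHQ-2-labelled YbbR peptide added. Fluorescence (ex 525/em 598 nm) read at start and after 30 min; difference gives rate.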
HP1b chromo inh: inhibitors of HP1-beta chromodomain binding to methylated histone tails; AID 540317; actives 0.56% (n = 390,000); Potency, µM (highest dose often 114 µM), for inactives: top-dose activity change, negative = inhibition, usual class: inhibitors; P83916; AlphaScreen HP1-beta / biotin-H3K9me3 peptide binding; note: nearly all actives have a fitted effect of over 70% in size
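HP1-beta protein (50 nM final) preincubated 30 min at room temperature with biotinylated H3(1-18)K9me3 peptide (50 nM) in PBS pH 7.4, 0.01% Tween-20, then compound added for 30 min. AlphaScreen streptavidin donor/nickel chelate acceptor beads (10 ug/mL final), 30 min dark, luminescence read.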
JMJD2A Tudor: JMJD2A Tudor domain (human) inhibition. O75164. actives 4.4% (n = 390,000). AlphaScreen JMJD2A-Tudor / H3K4me3 peptide binding. Potency, µM (highest dose often 114 µM), inactives show top-dose activity change, negative = inhibition, usual class: inhibitors. AID 504339; note: % is set by controls: 0 for no effect and ±100 for the full control effect; nearly all actives have a fitted effect of over 50% in size
BAZ2B inh: inhibitors of human BAZ2B bromodomain. Q9UIF8. AlphaScreen BAZ2B-H3K14Ac peptide displacement. Potency, µM (highest dose often 114 µM), without a hit: top-dose activity change, negative = inhibition, actives largely listed as inhibitors. actives 4.4% (n = 360,000); note: % is set by controls: 0 for no effect and ±100 for the full control effect; nearly all actives have a fitted effect of over 60% in size
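AlphaScreen displacement of biotin-H3(5-23)K14Ac peptide (50 nM final) from BAZ2B (50 nM final) in PBS pH 7.4, 0.01% Tween-20; complex preformed 30 min RT, then compounds (top 110 uM) 30 min RT, beads 20 min dark.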
12-LOX inh: ALOX12 (human) lipoxygenase inhibition; P18054; purified 12hLO, xylenol orange hydroperoxide absorbance; Potency, µM (highest dose often 108 µM), for inactives: at the highest dose activity change, negative = inhibition, hits mostly inhibitors; actives 1.1% (n = 580,000); AID 1671190; note: % is set by controls: 0 for no effect and ±100 for the full control effect
Target sequence (P18054 whole entry, looked up): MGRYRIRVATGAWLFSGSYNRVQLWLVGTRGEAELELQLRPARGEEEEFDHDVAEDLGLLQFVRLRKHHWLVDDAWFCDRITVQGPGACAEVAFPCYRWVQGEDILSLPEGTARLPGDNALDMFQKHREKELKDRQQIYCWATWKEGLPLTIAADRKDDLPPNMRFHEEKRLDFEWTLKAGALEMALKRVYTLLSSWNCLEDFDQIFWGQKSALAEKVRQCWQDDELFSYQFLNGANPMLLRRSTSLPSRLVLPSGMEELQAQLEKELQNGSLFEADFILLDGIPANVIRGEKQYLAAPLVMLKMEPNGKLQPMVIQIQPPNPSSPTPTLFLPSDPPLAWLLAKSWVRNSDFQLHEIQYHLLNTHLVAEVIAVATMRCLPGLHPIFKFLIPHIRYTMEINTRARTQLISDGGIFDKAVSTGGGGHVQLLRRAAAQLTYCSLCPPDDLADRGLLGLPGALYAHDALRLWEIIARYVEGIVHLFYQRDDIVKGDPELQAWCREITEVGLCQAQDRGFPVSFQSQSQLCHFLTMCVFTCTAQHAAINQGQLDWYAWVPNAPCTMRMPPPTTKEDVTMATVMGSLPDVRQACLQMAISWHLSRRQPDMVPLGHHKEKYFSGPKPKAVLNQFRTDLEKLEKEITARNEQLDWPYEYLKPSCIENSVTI
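Purified human 12hLO at 150 nM in 25 mM Hepes, 0.01% Triton X-100, pH 7.0, preincubated 15 min at room temperature with compound. Reaction started with 40 uM arachidonic acid, 30 min at room temperature. Hydroperoxide measured by Fe-xylenol orange, 573/405 nm absorbance ratio.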
G9a block: G9a (human) methyltransferase inhibition; actives 8.8% (n = 350,000); Potency, µM (series often up to 102 µM), without a hit: top-dose activity, negative = inhibition, actives largely listed as inhibitors; Q96KQ7; G9a H3K9 monomethylation, AlphaScreen, 2 h; note: % is set by controls: 0 for no effect and ±100 for the full control effect; nearly all actives have a fitted effect of over 75% in size
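Chemiluminescent proximity detection of H3K9 monomethylation, read after 10 min bead incubation in the dark. Reaction: 20 nM G9a, 500 nM biotin-H3K9 peptide, 20 uM SAM cofactor, 2 h, room temperature, following 15 min enzyme-compound preincubation.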
Numbers without * were called inactive; ? = inconclusive; . = no result shown; [ ] = dose if it differs, or a comment. Most compounds without a hit are left out; they make up all but 8.7% or so of the library. Calls come from the whole dose curve; as a rule, active = well fitted curve in the direction sought with a large enough effect; inconclusive = small, poorly fitted or top-dose-only effect, or another doubt; inactive = no such curve, though single readings can be large; an effect the other way counts as inactive or inconclusive. Potency is the fitted concentration of half-maximal effect.

SMILES	Sfp PPTase inh	HP1b chromo inh	JMJD2A Tudor	BAZ2B inh	12-LOX inh	G9a block
CCc1ccc(-c2nc3c(c(=O)[nH]c(=O)n3Cc3ccccc3)n2CC2CCCO2)cc1 (configuration not stated)	.	.	.	.	-23%	.
O=C(NCCCn1ccnc1)C(=O)Nc1ccccc1	10%	?	79µM*	-27%	0%	-8%
CCOc1ccc(OCCC(=O)NNC(=O)c2cc(OC)c(OC)c(OC)c2)cc1	.	3%	-21%	-21%	1%	79µM*
CC(C)(C)OC(=O)NCCc1nnc(SCc2cccc(Cl)c2)o1	2%	34%	10%	9%	177%	.
COc1ccc(CN2C(=O)COC[C@@H]2[C@H](O)c2ccc(NC(=O)c3ccc(C(C)(C)C)cc3)cc2)cc1	.	.	.	.	-20%	.
O=[N+]([O-])c1cccnc1N1CCN(c2ccccc2F)CC1	1%	?	50µM*	?	-9%	?
CCOC(=O)Nc1ccc2c(c1)Nc1ccccc1S2	6%	-42%	40µM*	28µM*	?	8.9µM*
O=C(Nc1ccccc1)N1CCCCC1c1nc(-c2cnccn2)n[nH]1 (configuration not stated)	.	.	.	.	37%	.
O=C(NNc1ccc([N+](=O)[O-])cc1)C1C2CCCCC21 (configuration not stated)	1%	22%	-20%	-7%	-20%	89µM*
C#CCOCCOCCOCCNc1nc(N2CCN(C(=O)[C@H](CCCCN)n3cc([C@@H](N)CC(C)C)nn3)CC2)nc(N2CCN(C(=O)[C@H](Cc3cc4ccccc4[nH]3)n3cc([C@@H](N)Cc4ccc(O)cc4)nn3)CC2)n1	-17%	-15%	18µM*	2%	.	39%[59 µM]
C=CCSc1nnc(NC(=O)c2cc(=O)c3cc(C)c(C)cc3o2)s1	.	.	.	.	-6%	.
CCN(CC)CCOC(=O)c1ccc(NC(=O)CCCN2C(=O)/C(=C/c3cccs3)SC2=S)cc1	?	?	40µM*	16%	?	.
O=C(NCc1ccc(S(=O)(=O)N2CCOCC2)cc1)c1cc(-c2ccncc2)nc2ccccc12	.	.	.	.	31%	.
OC1(c2cccc(C(F)(F)F)c2)CCN(Cc2nc(-c3cccs3)no2)CC1	.	.	.	.	8%	.
COc1ccc(OC)c(NC(=O)Cn2c(-c3ccccc3)nc(C)c(CCO)c2=O)c1	.	.	.	.	0%	.
O=C(CSc1nc(NS(=O)(=O)c2ccccc2)cc(=O)[nH]1)Nc1ccc(F)cc1	4%	8%	56µM*	?	0%	-10%[59 µM]
Cc1ccc2[nH]c3nc(NN)nnc3c2c1	9%	38%	50µM*	3.5µM*	?	.
Cc1cc(C[C@@H]2COC[C@@H]2NC(=O)c2cc3cc(F)ccc3n2C)on1	.	.	.	.	17%	.
COc1ccc(C(=O)c2ccc(N3CCOCC3)cc2)c(OC)c1	0%	-2%	-17%	-9%	?	25µM*
COc1ccc(CC(=O)NCC(=O)N/N=C/c2ccco2)cc1	15%	42%	-1%	-4%	13%	0%[59 µM]
CCC(=O)Oc1ccc2c(c1)O/C(=C\c1ccco1)C2=O	-13%	?	-30%	?	25µM*	50µM*
C[C@H](CN1c2ccccc2Sc2cccnc21)N(C)C	13%	.	.	.	.	?
CC1CCC(NC(=O)c2ccccc2S(C)(=O)=O)CC1 (configuration not stated)	.	.	.	.	-4%	.
Cc1cccc(N2CCN(C(=O)c3ccc4c(c3)NC(=O)C(CSCc3ccc(F)cc3)N4)CC2C)c1 (configuration not stated)	56µM*	.	.	-28%[57.1 µM]	.	14µM*
CCOC(=O)c1c(CSc2ccccc2)n(C)c2ccc(O)c(CN3CCN(C)CC3)c12	-10%	-16%	45µM*	?	?	.
SMILES	Sfp PPTase inh	HP1b chromo inh	JMJD2A Tudor	BAZ2B inh	12-LOX inh	G9a block
c1csc(CNCCC2CCCC2)c1	.	.	.	.	-22%	.
COc1cccc2sc(N(CCCN(C)C)C(=O)c3ccc(S(=O)(=O)N4CCCc5ccccc54)cc3)nc12	?	-10%	?	40µM*	?	.
CC1(c2ccc(Cl)cc2)NC(=S)N2C1NC(=S)N2c1ccccc1 (configuration not stated)	-10%	27%	-30%	50µM*	?	-113%[59 µM]
CC(C)(C(=O)O)c1cnc(N2C[C@@H](CO)[C@H](CO)C2)nc1N1CCOCC1	.	.	.	.	51%	.
CNC(=O)N1CCC(C2CCN(C(=O)CCC3CCCC3)C2)CC1 (configuration not stated)	.	.	.	.	51%	.
CC(=O)c1ccc(N2CCN(C(=O)c3ccc4[nH]c(C)c(C)c4c3)CC2)cc1	.	-14%	?	.	0%	.
CCC1CSC(Nc2cccc(C)c2)=N1 (configuration not stated)	.	.	.	.	16%	.
CC1CCN(C(=O)COC(=O)c2cc3ccccc3cc2O)CC1	-9%	10%	-16%[57.1 µM]	.	-16%	8%[59 µM]
COC(=O)c1ccccc1SCC(=O)Nc1ccc(N2CCOCC2)cc1	2%	-5%	-21%	-25%	-2%	79µM*
NC(=O)[C@@H](Cc1c[nH]c2ccccc12)NC(=O)[C@H]1CN(C(=O)c2cccc(F)c2)CCN1C(=O)c1cccs1	.	.	.	.	51%	.
CC(=O)NCCC(=O)N1Cc2ccccc2CC2(CCCCN2CC2CCNCC2)C1 (configuration not stated)	.	.	.	.	-14%[6.33 µM]	.
CCOC(=O)C1=C(C)c2ccccc2OC1(CC)C(=O)OCC (configuration not stated)	-5%	111%	53%	.	-28%	88%
COc1ccc(S(=O)(=O)Nc2ccc(NC(C)=O)cc2)cc1NC(C)=O	.	.	.	.	1%	.
Cc1cc(C(=O)Nc2sc3c(c2C#N)CCCCC3)cs1	?	-9%	-12%	-34%	-17%	?
CC1CCN(C(=O)/C(=C/c2ccccc2Cl)c2ccccc2)CC1	79µM*	28%	-18%[11.4 µM]	0%	0%	-6%[59 µM]
O=C(NCCc1nccc(-c2ccccc2)n1)C1NCCc2[nH]cnc21 (configuration not stated)	.	.	.	.	116%	.
O=c1n(Cc2ccc(F)c(F)c2)nc(C2CCNCC2)n1Cc1ccccc1	.	.	.	.	9%	.
COC[C@H]1CCCN1C(=O)C[C@@H]1O[C@H](CNS(=O)(=O)c2ccccc2)[C@@H](O)[C@H]1O	.	.	.	.	40µM*	.
COc1ccc(OC)c(C(=O)c2oc3cc(NC(=O)C4CC4)ccc3c2C)c1	.	.	.	.	23%	.
CCOc1cccc(C(=O)NC(=S)Nc2ccc(N3CCN(CC)CC3)cc2)c1	-6%	?	56µM*	35µM*	?	14µM*
CC(=O)n1c2ccccc2c2nc(NC(C)C)sc21	?	?	50µM*	50µM*	?	?
N#Cc1ccc(-c2csc(NNC(=O)c3ccc(Br)cc3)n2)cc1	13%	22%	-3%	-12%	97%	.
CCCc1cc(=O)n(-c2nc3ccccc3s2)[nH]1	-1%	69%	-10%	-12%	24%	.

Assay outcomes from PubChem BioAssay.
